# Screening data from PubChem.
# RORg inh: ROR gamma (mouse) transcription inhibition | P51450 | Drosophila S2 Gal4-RORgamma UAS-luciferase reporter, 20 h | Potency, µM (titrated, usually from 53.6 µM), usual class: inhibitors | hit rate 5.4% among 310,000 | AID 2551; note: nearly all actives have a fitted effect of over 60% in size
#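 Compounds are pin-transferred onto Drosophila Schneider cells expressing a copper-inducible Gal4–ROR gamma transactivation domain fusion. After 1 hr, copper sulfate is added to 700 uM final; luciferase is read 20 hr later.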
# ALDH1A1 inh: inhibitors of human aldehyde dehydrogenase 1A1; hit rate 7.3% among 220,000; AID 1030; P00352; Potency, µM (highest dose often 75.3 µM), most hits filed as inhibitors; Purified ALDH1A1, NADH fluorescence, propionaldehyde substrate; active = well fitted inhibition curve with a large enough effect, not every such curve was filed as active; inconclusive = small, poorly fitted or top-dose-only effect, or another doubt; inactive = no such curve, though single readings can be large or run the other way
# Target sequence (P00352 whole entry, looked up): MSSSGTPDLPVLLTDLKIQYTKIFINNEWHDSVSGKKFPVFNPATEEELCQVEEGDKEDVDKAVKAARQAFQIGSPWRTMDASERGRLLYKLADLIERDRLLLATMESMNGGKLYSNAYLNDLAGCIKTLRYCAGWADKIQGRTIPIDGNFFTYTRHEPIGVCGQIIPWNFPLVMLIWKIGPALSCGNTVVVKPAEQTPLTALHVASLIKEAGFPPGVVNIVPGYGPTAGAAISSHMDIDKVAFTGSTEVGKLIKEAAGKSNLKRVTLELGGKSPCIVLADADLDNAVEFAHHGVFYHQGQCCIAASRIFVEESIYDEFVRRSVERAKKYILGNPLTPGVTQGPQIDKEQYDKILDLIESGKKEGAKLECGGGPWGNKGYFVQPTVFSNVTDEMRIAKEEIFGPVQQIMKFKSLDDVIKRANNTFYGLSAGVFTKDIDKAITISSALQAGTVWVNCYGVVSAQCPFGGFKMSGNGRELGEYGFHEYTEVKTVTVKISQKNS
# Sfp inh: inhibitors of Bacillus subtilis Sfp phosphopantetheinyl transferase | Q9F4F7 | Biochemical Sfp PPTase activity, qHTS | Potency, µM, most hits filed as inhibitors | hit rate 3.5% among 310,000;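 note: the enzyme is Sfp with the accession as filed and its product quenches rhodamine fluorescence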
#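 Sfp 15 nM + cpd, 15 min RT; start w/ rhodamine-CoA 5 uM, BHQ-2-YbbR 12.5 uM (final); 50 mM Hepes pH 7.6, 10 mM MgCl2, 0.01% NP-40, 0.01% BSA; read 525/598 nm at 0 and 30 min.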
# VP16 counter: Gal4-VP16 reporter inhibition counter-screen. Potency, µM (doses to about 53.6 µM), actives largely listed as inhibitors. Drosophila S2 Gal4-VP16 UAS-luciferase, luminescence, 20 h. hit rate 3.5% among 310,000. AID 2546;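 note: Gal4-VP16 expression switched on by copper sulfate through the metallothionein promoter; nearly all actives have a fitted effect of over 50% in size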
# PLK1 PBD block: blocks phosphopeptide binding to human PLK1 polo-box domain; Plk1 PBD binding of FITC phosphopeptide, fluorescence polarization; P53350; Potency, µM, actives largely listed as inhibitors; hit rate 2.8% among 360,000; note: series mostly up to about 57 µM; nearly all actives have a fitted effect of over 65% in size
# A number is an active result; – = inactive; ? = inconclusive; · = no result shown; [ ] = remark or other dose. An excerpt weighted towards active compounds, which were near 12% of everything screened. Unless noted, calls come from the whole dose curve; as a rule, active = well fitted curve in the direction sought with a large enough effect; inconclusive = small, poorly fitted or top-dose-only effect, or another doubt; inactive = no such curve, though single readings can be large; an effect the other way counts as inactive or inconclusive.
SMILES,RORg inh,ALDH1A1 inh,Sfp inh,VP16 counter,PLK1 PBD block
Fc1cc2[nH]c(=S)[nH]c2c(Br)c1N1CCSCC1,11µM,·,50µM,–,27µM
Nc1c(Cl)ncnc1N/N=C/c1ccncc1,–,·,79µM,–,–
Cc1ccc(C)n1-c1ccc(N2CCOCC2)cc1,?,7.1µM,–,–,–
Cc1ccc(NC(=S)NC(C)(C)C)c([N+](=O)[O-])c1,3.16µM,·,–,7.94µM,–
N#Cc1c(-c2ccccc2)no[n+]1[O-],·,5µM,–,·,·
C#CCCCO/N=C1/C[C@@H](O)[C@@H](O)[C@@H]2[C@@H]3C(=O)N(C4CCCCC4)C(=O)[C@H]3CC[C@H]12,–[10 µM],–[13.5 µM],–,–[10 µM],·
S=C(NCc1ccc(Cl)cc1)NN1CCOCC1,10µM,–,–,?,–
O=c1c(O)c(-c2cccs2)oc2ccc(Cl)cc12,11µM,–,–,?,–
Cc1ccc(C)c(Cc2c(C)nc3c(C(=O)N4CCOCC4)cnn3c2C)c1,–,?,89µM,–,–
O=C(NCCNC(=O)c1ccccc1Cl)c1ccco1,–,·,–,–,?
C/C(CCN1CCCc2nc(C)c(C)cc21)=N\O[C@@H](C)CN1CCCc2nc(C)c(C)cc21,–[10 µM],–[13.5 µM],–,–[10 µM],·
CCCCn1c(-c2csc3ccccc23)n[nH]c1=S,7.94µM,?,–,?,–
COc1ccccc1N1C(=O)S/C(=C\c2ccc(C)s2)C1=O,–,·,–,–,–
CCc1ccc(NC(=O)CSC2=C(C#N)C(c3ccco3)C3=C(CCCC3=O)N2)cc1 (stereo unspecified),–,?,–,–,–
COc1ccc(-n2nnc3c(=O)n(CC(=O)N4CCCc5ccccc54)cnc32)cc1,–,?,–,–,–
COc1ccc(CCN(C)Cc2cccc3ccccc23)cc1OC,–,·,–,–,–
COC(=O)[C@@]1(Cc2ccccc2)[C@H]2c3cc(C(=O)N(C)C)n(Cc4ccccc4)c3C[C@H]2CN1C(=O)c1ccccc1,–,–,–,–,·
CN(CC(=O)Nc1ccccc1Cl)C(=O)COC(=O)c1nc(Cl)c(Cl)c(Cl)c1Cl,–,·,–,?,–
COc1ccc(C(=O)Nn2c(SCC(=O)c3ccccc3)nc3ccccc3c2=O)cc1,11µM,–,–,?,–
COc1ccccc1Cn1c(=S)[nH]c2cc(C(=O)NCCN3CCOCC3)ccc2c1=O,?,20µM,–,?,–
CCN(CC)CCCNc1nc(-n2nc(C)cc2C)nc2sc3c(c12)CC(C)(C)OC3,12.6µM,·,–,?,–
CC(=O)Nc1cccc(-c2csc(Nc3ccccn3)n2)c1,–,–,89µM,?,–
CC(=O)c1ccc(C2C=CC(Oc3ccc(F)cc3C)C(CO)O2)cc1 (stereo unspecified),–[10 µM],–[13.5 µM],–,–[10 µM],·
Cc1ccc(-c2nc3ncccn3c2NC2CCCC2)o1,?,?,–,–,–
O=C(Nc1ccccn1)c1ccc(Cl)c(S(=O)(=O)N2CCc3ccccc32)c1,·,·,·,·,–
SMILES,RORg inh,ALDH1A1 inh,Sfp inh,VP16 counter,PLK1 PBD block
O=C(CCc1ccccc1)NC(=S)Nc1ccc(S(=O)(=O)N2CCOCC2)cc1,22µM,?,–,–,–
CC(Sc1nc(-c2ccccc2)cc(C(F)(F)F)n1)C(=O)Nc1sc2c(c1C#N)CCC2 (stereo unspecified),–,–,–,–,24µM
O=C(Oc1ccccc1)c1ccc2nsnc2c1,–,4µM,–,–,–
COc1ccc(-c2cn3cc(C)ccc3n2)cc1OC,11µM,?,–,?,–
C/C(=N\N=C1\NC(=O)C(Cc2ccccc2)S1)c1ccccc1 (stereo unspecified),10µM,–,–,–,29.9µM
Fc1cccc(Cn2cc(C(=S)N3CCCCC3)c3ccccc32)c1,7.08µM,?,–,7.94µM,–
O=c1oc2ccccc2c(O)c1CN1CCCCC1,–,14µM,–,–,–
CCOC(=O)CSc1nc2cc(C(=O)OC)ccc2c(=O)n1CCN1CCOCC1,–,?,–,–,–
CN1CCN(Cc2nc3c(c(=O)n(C)c(=O)n3C)n2CCCc2ccccc2)CC1,–,5.62µM,–,–,–
C=CCNC(=S)NNC(=O)c1ccccc1,?,–,–,?,–
CCCCCc1ccc(OCCCC[n+]2cccc(C)c2)c(CCCCC)c1,–,?,–,–,–
COc1ccc(CNCc2cccc(Oc3ccccc3)c2)cc1,–,14.1µM,–,–[10 µM],–
CC1=C(C(=O)Nc2ccccc2C(F)(F)F)C(c2ccc(C)s2)NC(=S)N1 (stereo unspecified),?,0.631µM,–,–,–
Nc1ccn([C@@H]2O[C@H](C(=O)N[C@H]3c4ccccc4C[C@H]3O)[C@@H](O)[C@H]2O)c(=O)n1,·,·,·,·,–
C=CCOC(=O)N[C@H](/C(C(=O)OC)=C(\C)NCc1ccccc1)c1ccc(C)cc1,–,–,–,–,·
O=C(NCc1ccco1)c1cccc(NC(=O)c2ccccc2)c1,–,–,–,–,–
O=C(CCC(=O)OCC(=O)c1ccc(Cl)cc1Cl)Nc1cccc2cccnc12,–,28µM,–,–,–
COC(=O)C1=C(C)N(CCc2ccc(OC)c(OC)c2)C(=O)/C1=C\c1ccc(O)cc1,–,25.1µM,–,–,–
CCOC(=O)c1cnc2c(-c3ccccc3)cnn2c1N,1.58µM,?,–,11.2µM,–
Cc1ccc(S(=O)(=O)Nc2cccc(-c3ccc(N4CCCCCC4)nn3)c2)c(C)c1,–,·,–,–,27µM
O=C(Nc1ccc(Br)cc1F)c1ccc2c(c1)OCCO2,7.94µM,·,–,?,–
COc1ccc(CCNC(=O)CCn2cccc2)cc1OC,–,–,–,–,–
COC(=O)C1=C(O)/C(=C\c2ccc(CNC(=O)C(=O)Nc3ccc(C)cc3)o2)N=C1C,–,?,13µM,–,–
COc1ccc(C(=O)COc2ccc(F)cc2)c(O)c1,–,·,–,–,–
COCc1cc(N2CCCCC2)nc(-c2ccccc2)n1,–,–,–,–,27µM
SMILES,RORg inh,ALDH1A1 inh,Sfp inh,VP16 counter,PLK1 PBD block
COc1ccc(-c2nc(=S)c3ccc4ccccc4c3[nH]2)cc1,5.6µM,–,–,?,–
CCC(C)(C)n1nnnc1CN1CCC(NC(=O)c2ccc(Br)cc2)CC1,?,5.01µM,–,–,–
Cc1noc(C)c1-c1ccc2ncnc(NCCN3CCOCC3)c2c1,?,–,–,–,·
O=C(C[C@@H]1C=C[C@H](NS(=O)(=O)c2ccccc2F)[C@@H](CO)O1)NCCCN1CCOCC1,·,·,·,·,–
COc1ccc(S(=O)(=O)NCc2cc(=O)n(C)c(=O)n2C)cc1F,–,·,–,–,–
O=C(O)CCc1ccc(-c2cccs2)n1-c1ccc(C(=O)O)cc1,–,13µM,28µM,–,?
Cc1ccc(CN2C(=O)C(C)Sc3ccc(C#N)cc32)cc1 (stereo unspecified),·,·,·,·,–
CCOc1ccc(-c2cn(-c3ccccc3OC)c(=S)[nH]2)cc1,3.5µM,·,–,8.9µM,?
CCn1c(SCC(=O)N/N=C/C=C/c2ccccc2[N+](=O)[O-])nnc1-c1ccc(Cl)cc1,–,4.5µM,–,?,·
CN(Cc1ccccc1)C(=O)c1oc(=O)c2ccccc2c1-c1ccccc1,–,?,–,–,–
O=C(NC(=S)Nc1ccc(S(=O)(=O)Nc2nccs2)cc1)c1ccc(Br)o1,–,31.6µM,–,–,–
CC(C)Oc1cc(F)ccc1-c1cc(C(=O)NCc2ccccn2)[nH]n1,·,·,·,·,–
CCOC(=O)c1ccc(NC(=S)Nc2ccccc2)cc1,?,?,–,–,–
O=C(N/N=C/c1cc(Br)ccc1O)c1cccc(N2CCCC2=O)c1,1µM,–,–,5.6µM,–
